Experimental data: publication PMC12136788
Substitutions are numbered along the chain they refer to. Over roughly 5,800 sequences, “enrichment r” has its median near 0.54; the highest 2% begin near 16. The sample holds the highest values, similar sequences and a random draw of the others, so the mix is not that of the screen.

B1: chr8:25429562:25429664:-|3pUTR|ENSG00000104756|unk|FALSE|unique (ssRNA)
RNA: GGGAGUUCUACAGUCCGACGAUCAGAAAAGCACUCAUUUAAUAGAUGUAGGGAAACUAGAUAUUGCUGCCUUUUGAAUGGGGUAGGGGGGUUUACCUGGUUUUAUGACCAGGCAUAGUAUCUAUUAUAUUUGCUUUUAAAUAGCAACAGAGGAUUGAGCAUCA
B2: chr11:74334375:74334476:-|3pUTR|ENSG00000165434|msi1|FALSE|unique (ssRNA)
RNA: GGGAGUUCUACAGUCCGACGAUCUUUUUGUUUUAUUUUUAAAAUGUGUAAAACAUCUUUUGUUUUAUAUGCUUUUAAGAAUGUAGAUUGUAAUUUAGGAAAUGGCAUAUAUUCUGCAAAGUGGUAUAAUGUUGUAUAUAUGAACAACAGAGGAUUGAGCAUCA
B3: chr6:98868534:98874277:-|three_prime_utr|ENSG00000112234|control|control|control (ssRNA)
RNA: GGGAGUUCUACAGUCCGACGAUCAUUAAAAUUAAUGUGCUUUGUUGGGGUUUAAUUUUGGGAUUGGUUUUGGGUUUUGUUUUUAGUUGUUUUAAUGGUAAGAAUUAAGACAUUUGUAGAUUUUAAAGAAAAAUAUGAAAUUGUCAACAGAGGAUUGAGCAUCA
B4: chr5:132541444:132541810:-|three_prime_utr|ENSG00000113525|control|control|control (ssRNA)
RNA: GGGAGUUCUACAGUCCGACGAUCAAAUUGAUAUACUUUUUUCUUAUUUAACUUAACAUUCUGUAAAAUGUCUGUUAACUUAAUAGUAUUUAUGAAAUGGUUAAGAAUUUGGUAAAUUAGUAUUUAUUUAAUGUUAUGUUGUGUCAACAGAGGAUUGAGCAUCA
B5: chr9:83661418:83661519:-|3pUTR|ENSG00000135018|msi1|total|mutant (ssRNA)
RNA: GGGAGUUCUACAGUCCGACGAUCUACCGUUGGGUGACCAGAUUUUGUCCUGCAUCUGUCCAGUUUAUUUGCUUUUUAAACAUCCGCCUAUGGCCGUAAUUUAUGCCGAAUAAAAGCAUUAAAAAGAAGCAAAUCAUUUGCACUCAACAGAGGAUUGAGCAUCA
B6: chr9:83661418:83661519:-|3pUTR|ENSG00000135018|msi1|FALSE|unique (ssRNA)
RNA: B5 RNA with C26U, C27A, C83U, C84A, C93U, C94A, C105U, C106A
B7: chr20:54218986:54219149:+|CDS|ENSG00000101132|unk|FALSE|unique (ssRNA)
RNA: GGGAGUUCUACAGUCCGACGAUCAAAUUUGCAAGAAGAAAUUGACGCCUUAGAAUCCAGAGUGGAAUCAAUUCAGCGAGUGUUAGCAGAUUUGAAAGUUCAGUUGUAUGCAAAAUUCGGGAGCAACAUAAACCUUGAAGCUGACAACAGAGGAUUGAGCAUCA
B8: chr5:136988535:136988636:-|CDS|ENSG00000152377|msi1|total|mutant (ssRNA)
RNA: GGGAGUUCUACAGUCCGACGAUCGGAAAGCAUCAGGCUUGGUGGCAGCUGAGAUAUGCCUUUUGUUUGGCAGGGUUUGACACCCGCAUCCUGCCCAUCUGCAAGGACUCCCUGGGCUGGAUGUUCAACAAGUUGGACAUGAACCAACAGAGGAUUGAGCAUCA
B9: ENSG00000107863:be:win_3301|CDS|ENSG00000107863|bound_else_gene|NA|bound_elsewhere_windowed (ssRNA)
RNA: GGGAGUUCUACAGUCCGACGAUCAAGGAAGAGUCGGAAAGGAAACUUCUCAGUAAAGAUGAUACCAGUCCCCCAAAAGACAAAGGCACAUGGAGAAAAGGCAUUCCAAGUAUCAUGAGAAAGACAUUUGAGAAAAAGCCAACUCAACAGAGGAUUGAGCAUCA
B10: ENSG00000136451:be:win_2301|3pUTR|ENSG00000136451|bound_else_gene|NA|bound_elsewhere_windowed (ssRNA)
RNA: GGGAGUUCUACAGUCCGACGAUCAAAAAUCUACAAAUUGUGUUUUGCUAAGAAAAGCCUCAACUGACAGAGGAGAAGUCAAGUGUGUGGACAGGCAAGCUCCUAAUAAACAGAGUCCAGUGGGAUUCCUAUUUAGGAGCCAAGCAACAGAGGAUUGAGCAUCA
B11: chr10:123166816:123166917:+|3pUTR|ENSG00000154473|unk|FALSE|unique (ssRNA)
RNA: GGGAGUUCUACAGUCCGACGAUCAAAAACUUAAAGGUAUAUUAGCAGGUUAGCCUUUGUUCUGUGGGAGAUCCAGGCCUUGUUAGAAGGACCAAGGCCAGAAUGCCCAGUUUAGCCUUAGCAUUCAAACCCUUCAUUGUUUUUCAACAGAGGAUUGAGCAUCA
B12: chr12:48653210:48654175:-|three_prime_utr|ENSG00000139620|control|control|control (ssRNA)
RNA: GGGAGUUCUACAGUCCGACGAUCGCACCAUUGUCUCAGAGUGGAUUGGCUACUGCAAAUGGGAAGCCAGAACCCACUUCUAUUAGUUGAUAGUUUGGGGAACCAUUUUACUUUGGUGGAUUUAAAUUUCUCGUUCUUCAAAGACAACAGAGGAUUGAGCAUCA
B13: chr1:162523450:162523604:+|3pUTR|ENSG00000152332|msi1|FALSE|unique (ssRNA)
RNA: GGGAGUUCUACAGUCCGACGAUCAGACUAAGUUGUGCCAGAUGUAAAUCAACCCCUCUUUUAGUUUACUUUAGACUUUGUAUUAGCUCAUCUUUUUUGUAGUAAAUCUAUAGUUUUAAGGUUUCUCAAGAUGUGGCUCUACCUCAACAGAGGAUUGAGCAUCA
B14: chr11:130144177:130144243:+|3pUTR|ENSG00000084234|msi1_unk|total|mutant (ssRNA)
RNA: GGGAGUUCUACAGUCCGACGAUCAUGAGGGUGUCCGCUGCUGCUUUCCUUCGGAAUCCAGUGCUUCCACAGAGAUCCGCCUGCCGCUUAUAUUUGACAUUCUUCACUGUCUGUUGUUUACCUACCGCCGCUUUUUACCGUUCACAACAGAGGAUUGAGCAUCA
B15: chr1:965281:965395:+|3pUTR|ENSG00000187961|unk|FALSE|unique (ssRNA)
RNA: GGGAGUUCUACAGUCCGACGAUCCCAUCCGUUCACGUCUCUGCAUCCAUUCCUUCAUGUCUUUAUUUAGUUGUUUAUUUAUUUAGUUAUUUAUCUUAUUUAUUGAGGGGUGAGGAGUGCCACGGCUGCCCGUUUACACCUUUACAACAGAGGAUUGAGCAUCA
B16: chr7:107760707:107760808:+|3pUTR|ENSG00000105879|unk|FALSE|unique (ssRNA)
RNA: GGGAGUUCUACAGUCCGACGAUCAAACAUGAAAUAUGUAGUAUGCAGAUAUCAUUUAUUAGAUAGUUUGUAGUGUAUACAUUUAGAACAUACUUCUUUUGACAAAGGGUGAUCUGAUUGCUAAUUUACCAUUUUAUUCUGUCACAACAGAGGAUUGAGCAUCA
B17: chr1:965281:965395:+|3pUTR|ENSG00000187961|unk|total|mutant (ssRNA)
RNA: B15 RNA with U67C, A68C, U83C, A84C
B18: chr3:62294290:62294391:+|3pUTR|ENSG00000144724|msi1|FALSE|unique (ssRNA)
RNA: GGGAGUUCUACAGUCCGACGAUCAACUAGUCCUCUAAAAAUUCCCUAUUACUCCUAUAGCAAUCUAAUAAAAACUACCUACAUAGUUACUGUUUUCUUUCCUUCUUUGCCAAAUGUUUUAUAAUAAAUCUCUUAAUUACAUACCAACAGAGGAUUGAGCAUCA
B19: chr17:77216858:77216994:+|3pUTR|ENSG00000129657|unk|FALSE|bound_elsewhere (ssRNA)
RNA: GGGAGUUCUACAGUCCGACGAUCUGUUUCUACCUUUAGUACCUUGCCACUCUUUUAAAACGCUGCUGUCAUUUCCCAUUUCUUAGUACUAAUGAUUCUUUGAUUCUCCCUCUAUUAUGUCUUAAUUCACUUUCCUUCCUAAAUCAACAGAGGAUUGAGCAUCA
B20: chr3:62294290:62294391:+|3pUTR|ENSG00000144724|msi1|total|mutant (ssRNA)
RNA: B18 RNA with U27C, A28C, U57C, A58C, U83C, A84C
B21: chr10:119167843:119167906:-|3pUTR|ENSG00000165672|msi1_unk|FALSE|overlapping (ssRNA)
RNA: GGGAGUUCUACAGUCCGACGAUCUGCAUGAUCCCUCAUCCCUGAAAUUGAGUUUAUGUAGUCAUUUUACUUAUUUUAUUCAUUAGCUAACUUUGUCUAUGUAUAUUUCUAGAUAUUGAUUAGUGUAAUCGAUUAUAAAGGAUACAACAGAGGAUUGAGCAUCA
B22: chr1:229660051:229660152:+|3pUTR|ENSG00000135763|msi1|FALSE|bound_elsewhere (ssRNA)
RNA: GGGAGUUCUACAGUCCGACGAUCCUCAUUCAUAGUCUCAGUUACCCAGAUAACCUCGGUUGUCACCUUGGAGUAUCUUGUUGUAGUCCCUUUACUAUGUGUAUGUAUAUAGAUGUGCAUAUAAAUAUAUAUAGUAGCUAAAUUCAACAGAGGAUUGAGCAUCA
B23: chr1:162523450:162523604:+|3pUTR|ENSG00000152332|msi1|total|mutant (ssRNA)
RNA: B13 RNA with U61C, A62C, U71C, A72C, U83C, A84C, U99C, A100C, U110C, A111C
B24: chr7:107760707:107760808:+|3pUTR|ENSG00000105879|unk|total|mutant (ssRNA)
RNA: B16 RNA with U38C, A39C, U59C, A60C, U63C, A64C, U70C, A71C, U83C, A84C

biological target: MSI1 full-length (mouse, UniProt Q61474 1-362); experiment: nsRBNS (natural sequence RNA bind-n-seq); RBNS binding buffer (assumed for nsRBNS): 25 mM Tris pH 7.5, 150 mM KCl, 3 mM MgCl2, 0.01% Triton X-100, 500 ug/ml BSA, 20 U/ml SUPERase-In, 4 C; UNK is unkempt and MSI1 is Musashi-1; names of the RNAs are library labels; protein concentration not given here; high values mean tight binding
Sequence (Q61474 whole entry): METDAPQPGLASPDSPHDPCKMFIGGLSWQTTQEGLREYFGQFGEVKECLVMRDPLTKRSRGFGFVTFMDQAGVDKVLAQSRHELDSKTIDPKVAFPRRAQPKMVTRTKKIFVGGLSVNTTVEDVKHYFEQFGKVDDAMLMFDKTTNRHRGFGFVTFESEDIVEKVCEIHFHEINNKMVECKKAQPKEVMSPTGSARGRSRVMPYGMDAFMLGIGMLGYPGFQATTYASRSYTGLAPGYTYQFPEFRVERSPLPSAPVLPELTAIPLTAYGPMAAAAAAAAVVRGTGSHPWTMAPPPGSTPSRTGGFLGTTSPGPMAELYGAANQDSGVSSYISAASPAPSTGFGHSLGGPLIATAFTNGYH

Binder | binding signal [enrichment R]
B1 | 2.16
B2 | 3.15
B3 | 21.9
B4 | 2.88
B5 | 0.203
B6 | 26.4
B7 | 0.378
B8 | 0.511
B9 | 0.359
B10 | 0.431
B11 | 5.77
B12 | 0.61
B13 | 19.3
B14 | 0.557
B15 | 64.6
B16 | 56.7
B17 | 8.96
B18 | 32
B19 | 6.66
B20 | 8.49
B21 | 1.93
B22 | 3.57
B23 | 0.276
B24 | 0.319
